# Tests used:
# Test in all cases: DAPPL (digital affinity profiling via proximity ligation, sequencing); 10 mM Tris-HCl pH 7.5, 50 mM NaCl, 1 mM DTT, 4% glycerol, room temperature, 30 min; GST-TFs on glutathione beads, 16-mer random dsDNA library, 0.1% formaldehyde crosslink after washing; high values mean tight binding
# [1] = molecular target: T1, FLI1 (Homo sapiens, UniProt Q01543 1-452); conditions: protein: recombinant; tags: N-terminal GST; dsDNA, one strand shown
# T1 sequence: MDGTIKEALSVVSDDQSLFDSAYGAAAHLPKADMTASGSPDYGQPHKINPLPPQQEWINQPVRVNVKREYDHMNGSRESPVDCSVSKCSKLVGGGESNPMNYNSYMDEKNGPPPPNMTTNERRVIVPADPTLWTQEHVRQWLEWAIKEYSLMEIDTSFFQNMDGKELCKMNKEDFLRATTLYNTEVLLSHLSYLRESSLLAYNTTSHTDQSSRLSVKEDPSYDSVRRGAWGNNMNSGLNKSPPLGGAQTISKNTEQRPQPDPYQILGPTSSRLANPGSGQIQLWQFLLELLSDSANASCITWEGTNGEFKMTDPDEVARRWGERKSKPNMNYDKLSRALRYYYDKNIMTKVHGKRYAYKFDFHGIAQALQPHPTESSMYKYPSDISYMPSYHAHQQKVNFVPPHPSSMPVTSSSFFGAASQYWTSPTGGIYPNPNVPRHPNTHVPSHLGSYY
# Outline: (§1)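 Each value of binding signal is a hexamer's read frequency for a factor divided by the same hexamer's frequency in the tag-only sample. Barcoded, bead-captured GST fusions of human transcription factors made in yeast were pooled with that sample and incubated with 200 nmole of a random double-stranded 16-mer DNA library in Tris/NaCl/DTT/glycerol buffer at room temperature for 30 min. Washing, 0.1% formaldehyde crosslinking, proximity ligation, PCR and Illumina NextSeq500 sequencing followed.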
# [2] = molecular target: T2, ELK1 (Homo sapiens, UniProt P19419 1-428); conditions: protein: recombinant; tags: N-terminal GST; dsDNA, one strand shown
# T2 sequence: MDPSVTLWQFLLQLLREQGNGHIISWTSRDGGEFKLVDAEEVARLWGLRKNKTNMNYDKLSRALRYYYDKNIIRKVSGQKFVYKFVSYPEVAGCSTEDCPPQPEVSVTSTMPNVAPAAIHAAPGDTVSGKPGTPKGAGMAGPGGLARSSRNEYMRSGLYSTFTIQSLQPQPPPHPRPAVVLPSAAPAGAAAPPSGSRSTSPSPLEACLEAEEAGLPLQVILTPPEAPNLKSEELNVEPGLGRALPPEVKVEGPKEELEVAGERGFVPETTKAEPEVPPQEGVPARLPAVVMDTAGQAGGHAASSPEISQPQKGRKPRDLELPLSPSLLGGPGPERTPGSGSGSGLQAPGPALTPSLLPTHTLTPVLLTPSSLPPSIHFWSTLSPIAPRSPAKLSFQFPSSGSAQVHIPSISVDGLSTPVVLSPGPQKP
# Outline: as §1
# [3] = molecular target: T3, GABPA (Homo sapiens, UniProt Q06546 1-454); conditions: protein: recombinant; tags: N-terminal GST; dsDNA, one strand shown
# T3 sequence: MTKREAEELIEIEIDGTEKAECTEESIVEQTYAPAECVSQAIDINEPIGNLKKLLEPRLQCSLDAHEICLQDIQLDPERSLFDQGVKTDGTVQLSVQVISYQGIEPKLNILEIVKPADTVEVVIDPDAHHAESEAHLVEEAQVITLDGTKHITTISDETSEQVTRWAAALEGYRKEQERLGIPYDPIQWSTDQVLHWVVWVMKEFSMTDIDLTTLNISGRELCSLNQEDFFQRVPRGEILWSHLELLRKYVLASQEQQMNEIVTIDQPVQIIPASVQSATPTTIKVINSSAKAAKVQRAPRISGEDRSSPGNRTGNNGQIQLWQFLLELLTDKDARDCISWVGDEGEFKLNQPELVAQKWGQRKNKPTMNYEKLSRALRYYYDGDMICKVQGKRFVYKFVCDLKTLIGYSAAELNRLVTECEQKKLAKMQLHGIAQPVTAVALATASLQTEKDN
# Outline: as §1
# [4] = molecular target: T4, ERG (Homo sapiens, UniProt P11308 1-479); conditions: protein: recombinant; tags: N-terminal GST; dsDNA, one strand shown
# T4 sequence: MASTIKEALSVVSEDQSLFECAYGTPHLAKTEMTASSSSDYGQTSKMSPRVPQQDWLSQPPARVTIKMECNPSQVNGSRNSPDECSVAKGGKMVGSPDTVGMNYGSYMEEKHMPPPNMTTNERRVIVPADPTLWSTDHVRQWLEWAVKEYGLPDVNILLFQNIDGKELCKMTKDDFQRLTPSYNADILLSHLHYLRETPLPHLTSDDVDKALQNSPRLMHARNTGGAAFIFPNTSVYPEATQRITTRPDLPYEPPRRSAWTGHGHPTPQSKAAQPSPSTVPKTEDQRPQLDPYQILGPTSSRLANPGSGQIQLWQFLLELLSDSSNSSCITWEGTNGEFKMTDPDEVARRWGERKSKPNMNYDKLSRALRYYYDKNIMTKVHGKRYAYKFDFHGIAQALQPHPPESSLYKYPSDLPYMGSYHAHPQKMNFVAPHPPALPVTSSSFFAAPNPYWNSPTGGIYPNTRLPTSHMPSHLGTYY
# Outline: as §1
# [5] = molecular target: ELF1 (Homo sapiens, UniProt P32519 1-619); conditions: protein: recombinant; tags: N-terminal GST; dsDNA, one strand shown
# ELF1, sequence (P32519 whole entry): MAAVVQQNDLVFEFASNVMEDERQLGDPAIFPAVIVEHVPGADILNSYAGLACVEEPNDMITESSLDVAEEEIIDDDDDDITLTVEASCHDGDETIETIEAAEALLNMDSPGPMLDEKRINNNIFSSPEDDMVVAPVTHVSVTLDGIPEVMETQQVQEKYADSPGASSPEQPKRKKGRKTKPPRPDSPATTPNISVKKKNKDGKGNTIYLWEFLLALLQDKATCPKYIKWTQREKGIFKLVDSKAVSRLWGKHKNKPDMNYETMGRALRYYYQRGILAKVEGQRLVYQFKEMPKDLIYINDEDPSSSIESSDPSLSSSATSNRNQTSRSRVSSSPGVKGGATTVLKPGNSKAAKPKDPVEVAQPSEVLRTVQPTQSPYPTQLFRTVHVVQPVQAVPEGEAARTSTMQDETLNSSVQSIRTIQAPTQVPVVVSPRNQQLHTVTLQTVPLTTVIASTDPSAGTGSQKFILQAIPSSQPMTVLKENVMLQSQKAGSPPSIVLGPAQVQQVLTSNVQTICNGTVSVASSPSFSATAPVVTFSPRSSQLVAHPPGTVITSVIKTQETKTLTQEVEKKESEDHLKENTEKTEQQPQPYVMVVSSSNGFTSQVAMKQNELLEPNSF
# Outline: as §1
# [6] = molecular target: T5, EHF (Homo sapiens, UniProt Q9NZC4 1-300); conditions: protein: recombinant; tags: N-terminal GST; dsDNA, one strand shown
# T5 sequence: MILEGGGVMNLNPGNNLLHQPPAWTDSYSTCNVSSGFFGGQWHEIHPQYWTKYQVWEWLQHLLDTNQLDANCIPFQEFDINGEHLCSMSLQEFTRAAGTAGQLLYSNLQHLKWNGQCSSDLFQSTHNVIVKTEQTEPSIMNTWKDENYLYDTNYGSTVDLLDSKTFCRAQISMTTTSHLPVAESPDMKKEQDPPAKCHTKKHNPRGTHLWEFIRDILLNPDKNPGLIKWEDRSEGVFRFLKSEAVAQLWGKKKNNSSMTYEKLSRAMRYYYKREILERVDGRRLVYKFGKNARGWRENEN
# Outline: as §1
# [7] = molecular target: SPI1 (Homo sapiens, UniProt P17947 1-270); conditions: protein: recombinant; tags: N-terminal GST; dsDNA, one strand shown
# Outline: as §1
# [8] = molecular target: SPIB (Homo sapiens, UniProt Q01892 1-262); conditions: protein: recombinant; tags: N-terminal GST; dsDNA, one strand shown
# SPIB, sequence (Q01892 whole entry): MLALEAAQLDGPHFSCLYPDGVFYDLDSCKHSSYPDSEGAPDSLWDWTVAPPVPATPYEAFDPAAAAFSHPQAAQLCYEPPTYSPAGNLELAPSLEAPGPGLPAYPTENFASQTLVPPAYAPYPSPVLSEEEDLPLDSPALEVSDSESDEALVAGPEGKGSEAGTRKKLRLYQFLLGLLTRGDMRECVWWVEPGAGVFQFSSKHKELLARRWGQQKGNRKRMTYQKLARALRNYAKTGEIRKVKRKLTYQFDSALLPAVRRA
# Outline: as §1
# [9] = molecular target: T6, ELK3 (Homo sapiens, UniProt P41970 1-407); conditions: protein: recombinant; tags: N-terminal GST; dsDNA, one strand shown
# T6 sequence: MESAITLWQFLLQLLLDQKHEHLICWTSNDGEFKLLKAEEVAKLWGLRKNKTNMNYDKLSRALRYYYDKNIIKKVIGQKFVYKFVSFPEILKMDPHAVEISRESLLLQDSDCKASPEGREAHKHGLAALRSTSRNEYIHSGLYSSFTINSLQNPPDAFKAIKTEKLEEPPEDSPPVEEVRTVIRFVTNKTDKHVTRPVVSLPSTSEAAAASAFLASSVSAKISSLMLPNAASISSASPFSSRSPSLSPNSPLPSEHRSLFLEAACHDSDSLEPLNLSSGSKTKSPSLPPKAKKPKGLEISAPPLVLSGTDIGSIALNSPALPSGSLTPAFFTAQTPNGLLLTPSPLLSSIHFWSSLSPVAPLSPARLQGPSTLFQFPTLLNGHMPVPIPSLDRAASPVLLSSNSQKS
# Outline: as §1
# [10] = molecular target: T7, FEV (Homo sapiens, UniProt Q99581 1-238); conditions: protein: recombinant; tags: N-terminal GST; dsDNA, one strand shown
# T7 sequence: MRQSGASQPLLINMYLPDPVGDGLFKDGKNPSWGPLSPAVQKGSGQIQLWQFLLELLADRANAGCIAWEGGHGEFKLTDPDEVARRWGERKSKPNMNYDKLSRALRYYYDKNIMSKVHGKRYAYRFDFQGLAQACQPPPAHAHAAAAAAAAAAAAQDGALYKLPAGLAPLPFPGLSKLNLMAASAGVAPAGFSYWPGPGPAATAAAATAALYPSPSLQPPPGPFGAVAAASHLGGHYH
# Outline: as §1
# [11] = molecular target: ETV5 (Homo sapiens, UniProt P41161 1-510); conditions: protein: recombinant; tags: N-terminal GST; dsDNA, one strand shown
# ETV5, sequence (P41161 whole entry): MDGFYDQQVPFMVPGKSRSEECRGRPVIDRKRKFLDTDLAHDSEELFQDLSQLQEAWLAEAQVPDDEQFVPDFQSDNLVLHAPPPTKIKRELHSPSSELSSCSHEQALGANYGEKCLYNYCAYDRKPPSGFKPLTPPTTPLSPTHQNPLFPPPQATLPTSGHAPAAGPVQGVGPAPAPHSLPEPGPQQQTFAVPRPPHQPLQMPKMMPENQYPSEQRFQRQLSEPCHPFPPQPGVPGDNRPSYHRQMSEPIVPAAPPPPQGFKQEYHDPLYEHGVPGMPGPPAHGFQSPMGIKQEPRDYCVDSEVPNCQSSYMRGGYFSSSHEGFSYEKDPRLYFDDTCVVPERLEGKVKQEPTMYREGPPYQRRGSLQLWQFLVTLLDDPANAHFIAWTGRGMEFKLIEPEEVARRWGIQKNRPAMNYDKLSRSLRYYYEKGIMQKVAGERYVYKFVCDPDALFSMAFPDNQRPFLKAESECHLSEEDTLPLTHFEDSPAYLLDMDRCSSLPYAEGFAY
# Outline: as §1
# [12] = molecular target: HSF1 (Homo sapiens, UniProt Q00613 1-529); conditions: protein: recombinant; tags: N-terminal GST; chain copies: 3; dsDNA, one strand shown
# HSF1, sequence (Q00613 whole entry): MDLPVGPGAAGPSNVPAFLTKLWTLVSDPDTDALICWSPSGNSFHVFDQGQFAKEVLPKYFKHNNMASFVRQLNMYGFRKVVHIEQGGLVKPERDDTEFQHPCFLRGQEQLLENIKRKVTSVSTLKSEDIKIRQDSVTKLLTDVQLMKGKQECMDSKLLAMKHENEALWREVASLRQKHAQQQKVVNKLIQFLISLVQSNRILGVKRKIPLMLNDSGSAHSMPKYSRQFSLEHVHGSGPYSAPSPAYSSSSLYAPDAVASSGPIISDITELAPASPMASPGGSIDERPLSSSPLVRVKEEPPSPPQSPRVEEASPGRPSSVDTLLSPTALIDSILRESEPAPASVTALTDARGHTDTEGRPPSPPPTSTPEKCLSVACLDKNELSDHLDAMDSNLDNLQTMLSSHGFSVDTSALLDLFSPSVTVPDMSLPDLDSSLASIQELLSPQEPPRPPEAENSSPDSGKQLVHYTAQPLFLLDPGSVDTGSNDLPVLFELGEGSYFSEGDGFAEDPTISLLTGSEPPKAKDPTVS
# Outline: as §1
# [13] = molecular target: T8, SPIC (Homo sapiens, UniProt Q8N5J4 1-248); conditions: protein: recombinant; tags: N-terminal GST; dsDNA, one strand shown
# T8 sequence: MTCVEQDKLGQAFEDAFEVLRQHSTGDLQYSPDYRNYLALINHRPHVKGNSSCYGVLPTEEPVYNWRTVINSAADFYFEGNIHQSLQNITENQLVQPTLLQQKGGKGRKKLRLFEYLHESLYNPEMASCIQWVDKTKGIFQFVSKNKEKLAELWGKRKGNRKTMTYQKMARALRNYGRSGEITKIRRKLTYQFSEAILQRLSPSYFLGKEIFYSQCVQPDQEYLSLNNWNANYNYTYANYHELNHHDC
# Outline: as §1
# [14] = molecular target: ELF4 (Homo sapiens, UniProt Q99607 1-663); conditions: protein: recombinant; tags: N-terminal GST; dsDNA, one strand shown
# ELF4, sequence (Q99607 whole entry): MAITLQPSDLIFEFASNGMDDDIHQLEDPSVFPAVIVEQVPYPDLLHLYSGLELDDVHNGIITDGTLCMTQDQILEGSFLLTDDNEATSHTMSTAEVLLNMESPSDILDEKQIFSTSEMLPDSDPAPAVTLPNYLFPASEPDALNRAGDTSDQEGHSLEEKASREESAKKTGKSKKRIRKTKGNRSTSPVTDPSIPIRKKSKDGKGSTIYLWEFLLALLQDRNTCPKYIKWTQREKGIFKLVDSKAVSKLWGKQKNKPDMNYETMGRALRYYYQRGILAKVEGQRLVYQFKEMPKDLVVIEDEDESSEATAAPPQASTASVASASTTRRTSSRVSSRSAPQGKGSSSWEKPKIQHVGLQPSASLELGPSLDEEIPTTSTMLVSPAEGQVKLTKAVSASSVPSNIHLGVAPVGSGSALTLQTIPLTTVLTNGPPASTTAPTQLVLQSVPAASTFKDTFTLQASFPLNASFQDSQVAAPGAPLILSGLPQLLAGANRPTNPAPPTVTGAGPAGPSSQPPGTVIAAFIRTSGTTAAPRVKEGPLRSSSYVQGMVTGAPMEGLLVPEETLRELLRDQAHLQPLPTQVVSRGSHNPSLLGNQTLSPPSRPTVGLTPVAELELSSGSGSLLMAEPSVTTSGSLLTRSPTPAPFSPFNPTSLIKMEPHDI
# Outline: as §1
# [15] = molecular target: T9, ELK4 (Homo sapiens, UniProt P28324-2 1-405); conditions: protein: recombinant; tags: N-terminal GST; dsDNA, one strand shown
# T9 sequence: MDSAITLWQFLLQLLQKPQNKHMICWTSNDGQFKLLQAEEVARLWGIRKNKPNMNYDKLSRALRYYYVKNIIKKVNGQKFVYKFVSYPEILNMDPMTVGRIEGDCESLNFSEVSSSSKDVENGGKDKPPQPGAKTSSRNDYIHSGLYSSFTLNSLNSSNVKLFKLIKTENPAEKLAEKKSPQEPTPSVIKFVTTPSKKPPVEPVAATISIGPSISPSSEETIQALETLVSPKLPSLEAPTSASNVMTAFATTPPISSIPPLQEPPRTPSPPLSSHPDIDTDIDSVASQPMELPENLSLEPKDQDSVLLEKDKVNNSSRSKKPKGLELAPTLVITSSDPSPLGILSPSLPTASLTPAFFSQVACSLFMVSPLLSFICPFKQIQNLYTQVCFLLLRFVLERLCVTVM
# Outline: as §1
# [16] = molecular target: T10, ETV2 (Homo sapiens, UniProt O00321 1-342); conditions: protein: recombinant; tags: N-terminal GST; dsDNA, one strand shown
# T10 sequence: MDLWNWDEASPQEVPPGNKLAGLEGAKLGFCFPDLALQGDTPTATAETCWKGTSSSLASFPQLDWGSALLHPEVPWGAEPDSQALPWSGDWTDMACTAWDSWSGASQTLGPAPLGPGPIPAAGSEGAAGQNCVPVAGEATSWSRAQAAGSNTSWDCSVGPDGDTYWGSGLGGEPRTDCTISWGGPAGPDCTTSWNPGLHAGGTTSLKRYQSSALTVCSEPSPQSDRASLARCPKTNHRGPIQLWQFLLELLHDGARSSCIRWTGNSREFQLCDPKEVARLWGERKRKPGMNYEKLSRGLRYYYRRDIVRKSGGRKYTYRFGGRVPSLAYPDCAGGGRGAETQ
# Outline: as §1
# [17] = molecular target: T11, ELF3 (Homo sapiens, UniProt P78545 1-371); conditions: protein: recombinant; tags: N-terminal GST; dsDNA, one strand shown
# T11 sequence: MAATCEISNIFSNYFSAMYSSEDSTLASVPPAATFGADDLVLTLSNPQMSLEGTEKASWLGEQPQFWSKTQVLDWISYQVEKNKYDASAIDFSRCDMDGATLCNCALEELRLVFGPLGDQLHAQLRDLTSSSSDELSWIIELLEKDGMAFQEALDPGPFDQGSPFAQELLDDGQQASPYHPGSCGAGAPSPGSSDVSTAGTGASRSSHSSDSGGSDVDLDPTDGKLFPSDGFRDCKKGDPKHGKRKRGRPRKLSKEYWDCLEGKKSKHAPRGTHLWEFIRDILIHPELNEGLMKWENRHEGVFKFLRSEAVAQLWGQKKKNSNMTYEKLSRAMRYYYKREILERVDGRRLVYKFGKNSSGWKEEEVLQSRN
# Outline: as §1
# [18] = molecular target: CRX (Homo sapiens, UniProt O43186 1-299); conditions: protein: recombinant; tags: N-terminal GST; dsDNA, one strand shown
# CRX, sequence (O43186 whole entry): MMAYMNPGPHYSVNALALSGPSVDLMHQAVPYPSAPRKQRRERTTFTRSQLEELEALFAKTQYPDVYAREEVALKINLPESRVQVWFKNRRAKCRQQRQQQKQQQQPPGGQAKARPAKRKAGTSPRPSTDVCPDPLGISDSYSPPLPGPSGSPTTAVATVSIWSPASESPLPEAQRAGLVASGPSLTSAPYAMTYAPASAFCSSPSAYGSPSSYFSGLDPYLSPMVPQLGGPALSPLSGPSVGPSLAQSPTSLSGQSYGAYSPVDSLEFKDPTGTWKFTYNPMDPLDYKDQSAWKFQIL
# Outline: as §1
# [19] = molecular target: ETV1 (Homo sapiens, UniProt P50549 1-477); conditions: protein: recombinant; tags: N-terminal GST; dsDNA, one strand shown
# ETV1, sequence (P50549 whole entry): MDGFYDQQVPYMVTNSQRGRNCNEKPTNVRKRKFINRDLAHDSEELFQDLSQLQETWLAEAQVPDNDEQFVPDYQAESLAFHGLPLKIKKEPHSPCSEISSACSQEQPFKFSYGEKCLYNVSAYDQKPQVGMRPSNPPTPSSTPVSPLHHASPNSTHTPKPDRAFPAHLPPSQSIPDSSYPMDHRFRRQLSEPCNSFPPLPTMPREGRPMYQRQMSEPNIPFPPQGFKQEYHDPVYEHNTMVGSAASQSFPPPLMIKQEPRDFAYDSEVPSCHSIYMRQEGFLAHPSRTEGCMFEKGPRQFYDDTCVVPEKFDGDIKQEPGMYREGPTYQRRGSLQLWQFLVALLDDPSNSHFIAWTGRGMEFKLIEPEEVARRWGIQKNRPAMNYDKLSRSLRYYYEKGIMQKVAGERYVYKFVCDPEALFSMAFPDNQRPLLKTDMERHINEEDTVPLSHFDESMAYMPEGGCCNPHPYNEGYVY
# Outline: as §1
sequence,measurement,setting,value
CTACAT,binding signal,[1],"1.43 fold enrichment (6-mer frequency, TF over GST control)"
same,binding signal,[2],"1.4 fold enrichment (6-mer frequency, TF over GST control)"
same,binding signal,[3],"1.44 fold enrichment (6-mer frequency, TF over GST control)"
same,binding signal,[4],"1.32 fold enrichment (6-mer frequency, TF over GST control)"
same,binding signal,[5],"1.38 fold enrichment (6-mer frequency, TF over GST control)"
same,binding signal,[6],"1.28 fold enrichment (6-mer frequency, TF over GST control)"
same,binding signal,[7],"1.38 fold enrichment (6-mer frequency, TF over GST control)"
same,binding signal,[8],"1.5 fold enrichment (6-mer frequency, TF over GST control)"
same,binding signal,[9],"1.43 fold enrichment (6-mer frequency, TF over GST control)"
same,binding signal,[10],"1.44 fold enrichment (6-mer frequency, TF over GST control)"
same,binding signal,[11],"1.45 fold enrichment (6-mer frequency, TF over GST control)"
same,binding signal,[12],"1.17 fold enrichment (6-mer frequency, TF over GST control)"
same,binding signal,[13],"1.51 fold enrichment (6-mer frequency, TF over GST control)"
same,binding signal,[14],"1.37 fold enrichment (6-mer frequency, TF over GST control)"
same,binding signal,[15],"1.33 fold enrichment (6-mer frequency, TF over GST control)"
same,binding signal,[16],"1.31 fold enrichment (6-mer frequency, TF over GST control)"
same,binding signal,[17],"1.28 fold enrichment (6-mer frequency, TF over GST control)"
same,binding signal,[18],"1.11 fold enrichment (6-mer frequency, TF over GST control)"
same,binding signal,[19],"1.41 fold enrichment (6-mer frequency, TF over GST control)"

# From paper PMC7862700, “An all-to-all approach to the identification of sequence-specific readers for epigenetic DNA modifications on cytosine”
